An excerpt weighted towards active compounds, which were near 31% of everything screened.
CYP2C19 activ – activators of human cytochrome P450 2C19 | P33261 | recombinant CYP2C19, luciferin-H EGE luminescence; active compounds read high; 0 = fully inhibited enzyme, 1 = untreated enzyme | activation factor at 5 µM | 96,000 tested, under 10 active | AID 1025;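 active = activation factor of at least 2 at 5 µM in the primary screen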;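 note: 0 = wells with 2.5 mM tranylcypromine and 1 = vehicle-only wells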
CYP2C9 inh – blocks human cytochrome P450 2C9; CYP2C9 Supersomes, luciferin-H conversion, luminescence; inhibition, % at 5 µM; 96,000 compounds, 20% hits; AID 777;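 active = blocking of liver enzyme CYP2C9 beyond about 50% at 5 µM, limit read from the data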
CYP2C9 act – CYP2C9 (human) activation | P11712 | activation factor at 5 µM | recombinant CYP2C9, luciferin-H conversion, luminescence; active compounds read high; factor 1 = untreated enzyme, 0 = blocked | 96,000 compounds, 1.4% hits | AID 1024;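 active = activation factor of 2 or more for CYP2C9 at a 5 µM dose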;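 note: 0 = sulfaphenazole-blocked wells and 1 = vehicle-only wells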
CYP2C19 inhib – human CYP2C19 inhibition. P33261. CYP2C19 Supersomes, luciferin-H EGE luminescence, 30 min. inhibition, % at 5 µM. 96,000 compounds, 21% hits. AID 778;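 active = CYP2C19 inhibition above a set limit at 5 µM in the primary screen, cut at about 50% in these data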;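 note: plate controls were negative control wells for no effect and 2.5 mM tranylcypromine positive control for full effect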
PLAP act – activators of human placental alkaline phosphatase. P05187. purified PLAP enzyme, luminescent substrate read-out; active compounds read high. activation fold at 20 µM. 96,000 compounds, 1.2% hits; in the data active = activation fold above about 2
Target sequence (P05187 whole entry, looked up): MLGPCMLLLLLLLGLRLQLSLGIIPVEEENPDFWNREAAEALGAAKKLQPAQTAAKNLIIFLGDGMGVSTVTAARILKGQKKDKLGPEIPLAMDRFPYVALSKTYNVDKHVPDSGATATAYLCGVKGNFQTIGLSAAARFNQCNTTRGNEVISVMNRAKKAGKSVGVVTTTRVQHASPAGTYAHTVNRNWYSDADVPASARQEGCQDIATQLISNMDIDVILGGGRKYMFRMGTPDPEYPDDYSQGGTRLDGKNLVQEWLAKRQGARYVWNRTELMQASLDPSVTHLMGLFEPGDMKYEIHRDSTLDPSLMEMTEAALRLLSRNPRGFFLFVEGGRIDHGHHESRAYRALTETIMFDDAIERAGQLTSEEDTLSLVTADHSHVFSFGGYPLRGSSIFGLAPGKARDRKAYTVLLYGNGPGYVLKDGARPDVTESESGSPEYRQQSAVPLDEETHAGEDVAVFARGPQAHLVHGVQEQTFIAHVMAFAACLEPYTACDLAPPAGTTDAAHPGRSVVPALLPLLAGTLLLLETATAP
Active calls of the source: *; . = not tested or not shown.

SMILES	CYP2C19 activ	CYP2C9 inh	CYP2C9 act	CYP2C19 inhib	PLAP act
Cc1ccn2cc(CCNC(=O)c3ccc(Br)o3)nc2c1	0.6	3.0	1	38.9	1
CCn1c(=NC(=O)c2ccc(S(=O)(=O)N3CCOCC3)cc2)sc2cccc(OC)c21	0.9	-8.3	1.1	11.5	1.2
CCC(C)NC(=O)c1ccccc1NC(=O)COc1ccc(OC)cc1 (centres undefined)	0.5	73.4*	0.3	50.7*	0.7
CCCCN(CCCC)S(=O)(=O)c1ccc2oc(C(=O)N3CCOCC3)c(C)c2c1	0.8	48.8	0.5	20.8	1.3
O=c1c2cn[nH]c2nc(SCc2ccc3c(c2)OCCO3)n1-c1ccccc1	0.1	88.0*	0.1	90.5*	.
COc1ccc(CNC(=O)CN(Cc2ccccc2)S(=O)(=O)c2ccc(Cl)cc2)cc1	0	96.1*	0	99.5*	1.4
COC(=O)CSc1nc(C)cc(Oc2ccccc2)n1	0.1	38.1	0.6	86.3*	1
CCOc1ccc(-c2nc(-c3ccncc3)no2)cc1OCC	0.5	63.2*	0.4	45.1	1
Cc1ccc(C(=O)CSc2nnc(CNc3nc(-c4ccccc4)cs3)n2C)cc1	0.7	26.6	0.7	34.5	1.4
O=S(=O)(Nc1cccc2cn[nH]c12)c1ccc(F)cc1	0.2	28.2	0.7	82.1*	1.1
CCC1(c2ccccc2)NC(=O)N(CC(=O)Nc2ccc3c(c2)OCO3)C1=O (centres undefined)	1	19.9	0.8	-3.3	0.9
CCOc1ccc(CCNC(=O)c2cc3sc(Cl)cc3n2C)cc1OCC	0.9	2.5	1	14.3	1
COc1cccc(C(=O)OCn2nnc3ccccc3c2=O)c1	0.2	11.5	0.9	81.0*	0.9
O=C(NCCC(=O)N1CCN(c2ncccn2)CC1)c1ccccc1Cl	0.7	54.0*	0.5	27.9	0.9
COc1ccsc1C(=O)N1CCN(Cc2ccc3c(c2)OCO3)CC1	0.1	40.5	0.6	85.2*	1.2
NC(=O)C1CCN(c2oc(-c3ccccc3F)nc2S(=O)(=O)c2ccc(Cl)cc2)CC1	0.5	29.1	0.7	51.9*	0.8
CN(C)CCCOC(=O)c1cc2ccccc2o1	1	4.6	1	1.7	1
Cc1ccc(S(=O)(=O)Oc2ccccc2/C=N/NC(N)=S)cc1	0.9	-6.5	1.1	14.6	0.8
C=CCNc1nc(SCC=C)nc2ccsc12	0.6	-81.5	1.8	41.4	0.9
O=C(c1cccs1)N1CCC(c2nc3c(nnn3Cc3ccccc3)c(=O)[nH]2)CC1	0.9	59.0*	0.4	8.8	1.2
Cc1cccc(NC(=O)Cc2cccs2)n1	0.9	-4.3	1	12.0	1.2
CS(=O)(=O)N1CCN(C(=O)c2cc(-c3ccccc3)nc3ccccc23)CC1	0.6	30.4	0.7	44.8	1.5
COc1ccc(CCNc2ccc(C)cc2)cc1	0.2	45.2	0.5	84.6*	0.8
O=C(NCc1cccnc1)c1cc(-c2ccccc2)on1	1	24.6	0.8	1.2	1.2
O=S(=O)(NC1CC1)c1ccc(S(=O)(=O)N2CCCC3(CCCCC3)C2)cc1	0.7	48.9	0.5	26.1	0.8
SMILES	CYP2C19 activ	CYP2C9 inh	CYP2C9 act	CYP2C19 inhib	PLAP act
COc1ccc(N(CC(=O)NCCSC(C)(C)C)S(C)(=O)=O)c(OC)c1	1	-1.8	1	4.0	1.4
Cc1sc2nc(-c3cccs3)nc(N3CCCN(C)CC3)c2c1C	0.8	18.2	0.8	16.5	1.7
COc1cc(CC(=O)Nc2nccs2)cc(OC)c1OC	0.2	40.7	0.6	79.8*	1.2
CSc1nc2c(c(=O)[nH]1)C(c1ccncc1)C(C(=O)OC(C)C)=C(C)N2 (centres undefined)	0.1	47.2	0.5	89.0*	1
O=C(CN1CCN(C(=O)N2CCOCC2)CC1)Nc1ccc(Br)cc1	1.2	-3.9	1	-19.1	1.2
O=C(CCCC(=O)OCC(Cl)=C(Cl)Cl)Nc1cccc(F)c1	0.7	-2.5	1	26.8	1
Nc1nc(N)nc(-c2ccccc2O)n1	1	4.9	1	-0.2	1
O=C(Oc1cccc(N2C(=O)CCC2=O)c1)C1CC(=O)N(c2ccc(Br)cc2)C1 (centres undefined)	1.1	5.8	0.9	-10.3	1
O=C(O)C1CCCCC1C(=O)Nc1ccccc1Nc1ccccc1 (centres undefined)	0.4	85.7*	0.1	55.7*	1.3
O=C1CCCc2c1cc(-c1ccccc1)n2-c1ccccc1	0.9	16.2	0.8	14.7	0.9
Cn1c(=O)oc2cc(S(=O)(=O)N3CCC(C(=O)N4CC=C(c5ccccc5)CC4)CC3)ccc21	0.3	-5.1	1.1	72.9*	1.6
CCOC(=O)c1c(C)c(-c2ccccc2)n(CC(=O)NCCC(C)C)c1C	0.8	46.0	0.5	18.3	1.1
CCOC(=O)N1CCN(C(=O)C2CCN(C(=O)c3cc4sccc4n3CC)CC2)CC1	1.2	-31.6	1.3	-20.4	1.4
Cc1ccc(-c2nn3c(C)nnc3s2)cc1NCc1c(F)cccc1Cl	0.3	74.3*	0.3	67.5*	0.9
O=C(Nc1ccc(Cc2ccncc2)cc1)C1CCC(N2C(=O)C3C4C=CC(C4)C3C2=O)CC1 (centres undefined)	0	95.4*	0	95.7*	2.1*
CCOc1ccc2nc(SCC(=O)c3cccs3)sc2c1	0.4	31.7	0.7	55.0*	1.3
O=C(c1ccc(Cl)c(F)c1F)N1CCOCC1	1.1	-13.2	1.1	-9.2	1
COc1cccc(-c2cc(C(=O)Nc3cc(OC)c(OC)c(OC)c3)no2)c1	0.2	30.8	0.7	81.1*	1.2
Cc1ccc(C2C(/C=C3/SC(=S)NC3=O)=C(c3cccs3)Oc3ccccc32)cc1 (centres undefined)	1	67.6*	0.3	1.1	0.9
CCOC(=O)N1CCC(N2Cc3cccc(C(=O)NCc4ccc(C)cc4)c3C2=O)CC1	0.8	70.1*	0.3	24.7	1.4
CCC(=O)n1nc(NCc2ccccc2OC)nc1NCc1ccccc1OC	0.6	51.8*	0.5	36.3	1.1
CCOc1ccccc1NC(=O)CC1NCCNC1=O (centres undefined)	0.8	-14.1	1.1	15.3	1.1
Cc1cccc(C)c1NC(=O)C(c1ccc(Cl)cc1Cl)N1CCCCC1 (centres undefined)	0.9	26.7	0.7	12.8	1.2
CCOC(=O)N1CCC(NC(=O)c2cccc3c2C(=O)N(CCOC)C3)CC1	0.7	87.7*	0.1	33.5	1.5
CCOc1ccc(CCNC(=O)C2CC(=O)N(C3CCCC3)C2)cc1OCC (centres undefined)	1	16.5	0.8	-3.8	1
CC(C)(NC(=O)N1CCCC1)c1cccc(C(C)(C)NC(=O)N2CCCC2)c1	1.1	19.5	0.8	-6.1	0.9
Cc1ccccc1OCCCC(=O)Nc1ccc2c(c1)OCO2	0.4	39.2	0.6	62.9*	0.9
Nc1ncc(Br)cc1S(=O)(=O)NCCC(=O)Nc1cccc(Cl)c1	0.3	41.3	0.6	66.3*	0.8
CCn1c(C(=O)N2CCC(Cc3ccccc3)CC2)cc2sccc21	0.4	57.7*	0.4	59.3*	1.3
CC(c1ccccc1)N1CCn2c(nc3cc(NC(=O)NC4CCCCC4)ccc32)C1 (centres undefined)	0.9	30.7	0.7	12.0	2.9*
